30 compounds from PubChem BioAssay AID602127 (Broad Institute, 2011) can be followed below.

SMILES strings stand for the structures. Potency and affinity values are given separately. Activity calls are given as the source filed them.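 How the source made its calls: active means every repeat test judged active, meaning a falling signal with potency within twice the top valid dose; inconclusive means repeat tests disagree on the call; inactive means every repeat test inactive, including signal moving upward.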

The target of this test is Cyclin-dependent kinase 2 (Homo sapiens) (UniProt P24941). Nature of the test: CDK2 kinase inhibitors, off-target check, dose response, selectivity assay for Dyrk1A inhibitor project, biochemical, cherry-picked samples (AID 602127). As to conditions: CDK2/cyclin A kinase, ADP-Glo luminescence, 60 min; series mostly up to 10 µM; activity change, negative = inhibition: at the top concentration.
`Cc1nc(NC(=O)c2ccccc2)sc1-c1csc(NCc2ccco2)n1`: the “activity change, negative = inhibition” value is -9.08% (inactive). On the same count and under the same terms, next, `c1nc(NCC2CCCC2)c2cc(-c3ccc4c(c3)OCO4)ccc2n1`: 7.36% (inactive); `Clc1ccc(CNc2ncncc2-c2ccc3c(c2)OCO3)cc1`: -1.46% (inactive); `Cc1ccsc1CNc1ncnc2ccc(-c3ccc4c(c3)OCO4)cc12`: -11.8% (inactive). Turning to `CCOC(=O)c1ccc(-c2ccc3ncnc(NCc4ccc(C)o4)c3c2)o1`, the call was inactive.

As to `COc1cccc(Nc2ncnc3sc(C)cc23)c1`, the “activity change, negative = inhibition” value was -4.69% (inactive). Still for that read-out and setting: in the case of `COc1cccc(NC(=O)c2sc(NC(=O)c3ccncc3)nc2C)c1` it was -3.42% (inactive). Same read-out and setting: next, `Cc1c(-c2ccnc(NCc3ccc(Cl)cc3)n2)sc(=O)n1C`: 2.58% (inactive). For `CC1Cc2ccccc2N1c1ncnc2nc[nH]c12` (stereo not given), the “activity change, negative = inhibition” value was -5.61% (inactive).

`COc1ccc(C(=O)c2sc(Nc3ccccc3F)nc2N)cc1`: the “activity change, negative = inhibition” value was 10% (inactive). On the same count and under the same terms, in the case of `Cc1ccnc(NC(=O)c2cccc(S(=O)(=O)N3CCN(c4ccccc4)CC3)c2)c1` it was -4.96% (inactive).

For `COc1cccc(Nc2nc(-c3ccc(O)cc3)cs2)c1`, the “activity change, negative = inhibition” value was -12.6% (inactive). As to `O=c1cc(-c2ccccc2Cl)oc2c(NS(=O)(=O)c3ccccc3C(F)(F)F)ccc(O)c12`, the “activity change, negative = inhibition” value was -8.7% (inactive). Regarding `Clc1ccc(CNc2nccc(-c3ccc4[nH]ncc4c3)n2)cc1Cl`, the “activity change, negative = inhibition” value was -6.13% (inactive). On the same count and under the same terms, in the case of `Cc1nc(CN(C)c2ncnc3ccc(-c4ccc5c(c4)OCO5)cc23)cs1` it was -13.5% (inactive); in that of `CSCC(=O)Nc1nc(-c2ccc3c(c2)OCCO3)cs1`, -13.3% (inactive). On the same count and under the same terms, in the case of `CCN1CCN(Cc2ccc(NC(=O)c3ccc(C)c(NC(=O)N4CCNC4=O)c3)cc2C(F)(F)F)CC1` it was -7.15% (inactive); in that of `Fc1c(-c2ccc3ncnc(NCc4cccs4)c3c2)ccc2c1OCO2`, -2% (inactive); in that of `c1nc(NCC2CCCOC2)c2cc(-c3ccc4c(c3)OCO4)ccc2n1` (stereo not given), -7.3% (inactive). For `Cc1noc(CN(C)c2ncnc3ccc(-c4ccc5c(c4)OCO5)cc23)n1`, the “activity change, negative = inhibition” value is -6.39% (inactive). Same read-out and setting: in the case of `O=C(Nc1nc2ccc(Cl)cc2s1)C1CCCO1` (stereo not given) it was -16.6% (inactive); in that of `COc1ccc(-c2nccc(NCc3ccc(C)cc3)n2)cc1`, -10.5% (inactive).

As for `Brc1cc(Br)cc(CNc2nccc(-c3ccc4c(c3)OCO4)n2)c1`, the “activity change, negative = inhibition” value is -3.23% (inactive). Same read-out and setting: in the case of `Cc1nc(N)sc1-c1csc(Nc2ccccc2)n1` it was -2.75% (inactive); in that of `Cc1csc(CN(C)c2ncnc3ccc(-c4ccc5c(c4)OCO5)cc23)n1`, 2.04% (inactive). Still for that read-out and setting: next, `Cc1ccc(CNc2ncnc3ccc(-c4ccoc4C)cc23)o1`: 15.1% (inactive); `Cc1ccc(CNc2ncnc3ccc(-c4ccc5c(c4)OCO5)cc23)o1`: -4.91% (inactive); `FC(F)(F)c1cccc(Nc2nccc(-c3ccc4c(c3)OCO4)n2)c1`: 7.47% (inactive). Take `c1nc(NCC2CCCO2)c2cc(-c3ccc4c(c3)OCO4)ccc2n1` (stereo not given): the “activity change, negative = inhibition” value was 9.32% (inactive).

On to `Cc1nc(CNc2ncnc3ccc(-c4ccc5c(c4)OCO5)cc23)cs1`, for which the “activity change, negative = inhibition” value is 1.07% (inactive).
